Inconclusive results are not listed. A number with no mark means an inactive call. Calls of active or inactive are those of the source. The call rests on the fitted dose curve; in most records, active means well fitted cell-killing curve with a large enough effect; inconclusive means small, poorly fitted or top-dose-only effect, or effect the other way; inactive means no such curve, though single readings can be large or run the other way. *1 amine or outer side, *2 acyl side, *3 side chain or, on linkers, in order; H or OH if unused. Where a SMILES comes first, the peptide text is derived from it. Bridges are numbered along the chain shown (N, C = ends). Roman numbers before positions name the chains, in order. [ ]: non-standard residue; d: D form. Actinocin(9to1) = Cc1c2oc3c(C)ccc(C(=O)[*:1])c3nc-2c(C(=O)[*:2])c(N)c1=O; NMeV = CN[C@H](C(=O)O)C(C)C; Sar = CNCC(=O)O
Test system: SKOV3
Experiment: Confirmatory qHTS for gynecologic anti-cancer compounds from libraries of approved drugs and bioactive compounds; further: nearly all actives have a fitted effect of over 55% in size
Settings: gynecologic cancer cell panel viability, ATPlite luminescence, 48 h; series mostly up to 57.6 µM; activity change, negative = viability loss: at the top concentration
From the text: National Center for Advancing Translational Sciences [NCATS] Assay Overview: Chemotherapeutic drug responses vary from cancer to cancer and from patient to patient. These variations could be caused by a number of factors including patient genomic background, tumor mutations, tumor heterogeneity, and aspects of drug treatment. Chemotherapeutic drug resistance is also a common issue and can lead to ineffective treatment and patient death. Here we have profiled the cell killing effects of thousands of compounds to characterize the responses in three gynecological cancers, identify cancer-selective compounds, and understand the diversity of responses to these compounds from pan-cancer suppressors to single cell line selective compounds. In this assay, we screened a 7,914 compound drug library that included approved drug and bioactive compounds in six ovarian, three cervical, and two placental cancer cell lines using the ATPlite assay for cell viability. ATPlite is a luminescence based assay reliant on the conversion of a luciferase substrate to light in the presence of ATP. As a cytotoxic compound will suppress growth and decrease the number of cells, the concentration of ATP will decrease, and less light signal will be detected in the well. Hits were selected from the primary screen for follow-up confirmation. For the confirmation screens, the ovarian cancer cell lines included CAOV-3, SK-OV-3, SW 626, ES-2, PA-1, and TOV-21G. The cervical cancer cell lines included HeLa, Ca Ski, and C-33 A. The placental cancer cell lines included JEG-3 and JAR. HEK 293T cells were used as the control cell line to determine the selectivity index. The ATPlite assay was used to determine the IC50 values.
Assay Protocol Summary: 1,000 cells in 4 uL of media were dispensed into white, solid bottom 1536-well plates using a Multidrop Combi (Thermo Scientific). The Assay plates were incubated for 16 hours at 37 C with 5% CO2 in assay plates, followed by the addition of 23 nL of DMSO or drug dissolved in DMSO. . Each compound was assayed in 11 concentrations (1:3 dilution) from 57.5 uM to 0.977 nM, using the automated Wako 1536 Pin Tool workstation and incubated at 37 C with 5% CO2 48 hours. 4 uL of ATPlite, the ATP monitoring reagent, was then added to the each well of the assay plates using the Multidrop Combi reagent dispenser followed by incubation for 15 minutes at room temperature. The resulting luminescence was measured using the ViewLux plate reader.
On the % scale 0 is the no-effect control and ±100 the full control effect; potency means the concentration at half of the fitted maximal effect.

Row | SMILES | activity change, negative = viability loss [%] | Potency
1 | Cc1cc(SCc2sc(-c3ccc(C(F)(F)F)cc3)nc2C)ccc1OCC(=O)O | -4.3 | –
2 | Cc1ccc(NC(=O)c2ccc(CN3CCN(C)CC3)cc2)cc1Nc1nccc(-c2cccnc2)n1 | -17.9 | –
3 | Cc1c(C)n(Cc2ccc(-c3ccccc3C(=O)O)cc2)c2ccc(C(=O)N[C@@H](C)c3ccc([N+](=O)[O-])cc3)cc12 | 27.9 | –
4 | CCC1C(=O)N(C)c2cnc(Nc3ccc(C(=O)NC4CCN(C)CC4)cc3OC)nc2N1C1CCCC1 (stereo not given) | – | 0.109 µM (active)
5 | COc1ccc(OC)c(-c2nnc3ccc(-c4ccc(OC)c(O[C@@H]5CCOC5)c4)nn23)c1 | -8.13 | –
6 | COc1cc(N2CCC(N3CCN(C)CC3)CC2)ccc1Nc1ncc(Cl)c(Nc2ccccc2S(=O)(=O)C(C)C)n1 | – | 19.3 µM (active)
7 | O=C(Nc1cn[nH]c1-c1nc2ccc(CN3CCOCC3)cc2[nH]1)NC1CC1 | – | 7.69 µM (active)
8 | NC(=O)c1cnc(-c2ccc(C3(N)CCC3)cc2)c(-c2ccccc2)c1 | – | 9.68 µM (active)
9 | COc1cc(N2CCC(N(C)C)CC2)ccc1Nc1ncc(Cl)c(Nc2ccccc2P(C)(C)=O)n1 | – | 6.11 µM (active)
10 | O=c1[nH]c(=O)n([C@H]2C[C@H](O)[C@@H](CO)O2)cc1F | -5.81 | –
11 | CC[C@]1(O)C[C@H]2CN(CCc3c([nH]c4ccccc34)[C@@](C(=O)OC)(c3cc4c(cc3OC)N(C=O)[C@H]3[C@@](O)(C(=O)OC)[C@H](OC(C)=O)[C@]5(CC)C=CCN6CC[C@]43[C@@H]65)C2)C1 | -18.4 | –
12 | CN1CCN(CCOc2cc(OC3CCOCC3)c3c(Nc4c(Cl)ccc5c4OCO5)ncnc3c2)CC1 | -28 | –
13 | Cc1cc(CN2CCN(c3c(Br)cnc4nc(-c5ccc(N6CCN(C)CC6)cc5)[nH]c34)CC2)no1 | – | 34.3 µM (active)
14 | Nc1ccccc1NC(=O)c1ccc(CNC(=O)OCc2cccnc2)cc1 | – | 2.17 µM (active)
15 | CC[C@@]1(O)C(=O)OCc2c1cc1n(c2=O)Cc2c-1nc1ccccc1c2/C=N/OC(C)(C)C | – | 0.0432 µM (active)
16 | COc1cc(Nc2ncc(F)c(Nc3ccc4c(n3)N(COP(=O)(O)O)C(=O)C(C)(C)O4)n2)cc(OC)c1OC | – | 5.44 µM (active)
17 | N#CC1(c2cccc(C(=O)Nc3cc(Oc4ccc5nc(NC(=O)C6CC6)sc5n4)ccc3F)c2Cl)CC1 | – | 17.2 µM (active)
18 | CC(C)n1c(/C=C/[C@@H](O)C[C@@H](O)CC(=O)O)c(-c2ccc(F)cc2)c2ccccc21 | – | 1.72 µM (active)
19 | CCC(=O)N1CCN(c2ccc(-n3c(=O)ccc4cnc5ccc(-c6cnc7ccccc7c6)cc5c43)cc2C(F)(F)F)CC1 | – | 0.0044 µM (active)
20 | CNC(=O)c1ccccc1Sc1ccc2c(/C=C/c3ccccn3)n[nH]c2c1 | – | 19.3 µM (active)

Row | SMILES | activity change, negative = viability loss [%] | Potency
21 | Cc1[nH]c2ccccc2c1CCNCc1ccc(/C=C/C(=O)NO)cc1 | – | 0.172 µM (active)
22 | CCOc1ccc(Nc2nc(-c3c(C)nc4ccccn34)cs2)cc1 | -19.2 | –
23 | Cc1cc(C(=O)N2CCN(c3cccc(Cl)c3)CC2)n(-c2ccccc2)n1 | – | 0.544 µM (active)
24 | COc1cc2c(NC3CCN(C(C)C)CC3)nc(C3CCCCC3)nc2cc1OCCCN1CCCC1 | – | 30.6 µM (active)
25 | Cc1cc(C(C)Nc2ccccc2C(=O)O)c2nc(N3CCOCC3)cc(=O)n2c1 (stereo not given) | – | 3.06 µM (active)
26 | CCCCN(CCCC)C(=O)CN1C[C@H](c2ccc3c(c2)OCO3)[C@@H](C(=O)O)[C@@H]1c1ccc(OC)cc1 | -4.83 | –
27 | NC(=O)Nc1cc(-c2cccc(F)c2)sc1C(=O)NC1CCCNC1 (stereo not given) | – | 5.44 µM (active)
28 | NC(=O)c1ccc2nc(-c3ccc(Oc4ccc(Cl)cc4)cc3)[nH]c2c1 | 11.9 | –
29 | Nc1ccn([C@@H]2O[C@H](CO)[C@@H](O)C2(F)F)c(=O)n1 | – | 1.37 µM (active)
30 | c1cc(N[C@@H]2CCNC2)nc(-c2cnc3ccc(-c4cn[nH]c4)cn23)c1 | -12.7 | –
31 | CC(Oc1ccc2[nH]nc(/C=C/c3cnn(CCO)c3)c2c1)c1c(Cl)cncc1Cl (stereo not given) | – | 3.06 µM (active)
32 | Cn1cc(-c2[nH]c3cc(NC(=O)[C@H](N)C4CCCCC4)cc4c3c2C=NNC4=O)cn1 | – | 0.968 µM (active)
33 | CCCCN(CCCC)CC(O)c1cc(Cl)cc2c1-c1ccc(Cl)cc1/C2=C/c1ccc(Cl)cc1 (stereo not given) | -12.8 | –
34 | Cc1ccc(C(=O)Nc2cccc(C(F)(F)F)c2)cc1-c1ccc2nc(NCCN3CCOCC3)ncc2c1 | – | 12.2 µM (active)
35 | COC(C(=O)N1Cc2[nH]nc(NC(=O)c3ccc(N4CCN(C)CC4)cc3)c2C1)c1ccccc1 (stereo not given) | 10.3 | –
36 | Cc1cncc2cccc(S(=O)(=O)N3CCCN(C(=O)CN)C[C@@H]3C)c12 | -34.9 | –
37 | C=CC(=O)Nc1cccc(Oc2nc(Nc3ccc(N4CCN(C)CC4)cc3)ncc2Cl)c1 | – | 1.72 µM (active)
38 | Cc1c2oc3c(C)ccc(C(=O)N[C@@H]4C(=O)N[C@H](C(C)C)C(=O)N5CCC[C@H]5C(=O)N(C)CC(=O)N(C)[C@@H](C(C)C)C(=O)O[C@@H]4C)c3nc-2c(C(=O)N[C@@H]2C(=O)N[C@H](C(C)C)C(=O)N3CCC[C@H]3C(=O)N(C)CC(=O)N(C)[C@@H](C(C)C)C(=O)O[C@@H]2C)c(N)c1=O (I: T[dV]P[Sar][NMeV] / II: T[dV]P[Sar][NMeV]; ester I:1-I:C, II:1-II:C; linker I:N-II:N via Actinocin(9to1)) | – | 0.544 µM (active)
39 | OCCNC1CCCc2c1[nH]c1ccc(-c3ccccc3)cc21 (stereo not given) | – | 30.6 µM (active)
40 | Cc1nc(Nc2ncc(C(=O)Nc3c(C)cccc3Cl)s2)cc(N2CCN(CCO)CC2)n1 | – | 21.7 µM (active)

Reference: PubChem BioAssay AID1345085 (National Center for Advancing Translational Sciences (NCATS), 2018)
